High-throughput results from PubChem.
Pf growth 96h: Primary qHTS for delayed death inhibitors of the malarial parasite plastid, 96 hour incubation | AID 504834, 2011 | hit rate 6.9% among 320,000 | Potency, µM (top dose mostly 28.7 µM), most hits filed as inhibitors | P. falciparum luciferase reporter growth, 96 h
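Readout is luminescence from an integrated firefly luciferase in P. falciparum. Red cells, 2% hematocrit and 0.05% parasitemia final, were cultured with compound through two parasite generations (96 hours) at 37 C, 5% CO2.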
NS1 inh: qHTS Assay for Inhibitors of Influenza NS1 Protein Function | hit rate 0.4% among 270,000 | Potency, µM (highest dose often 46.1 µM) | AID 2326, 2010; calls by dose curve; note: actives are rising curves; nearly all actives have a fitted effect of over 50% in size
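Recovery from NS1-induced slow growth read by OD600 in budding yeast switched to galactose assay medium (pH 6.0, -URA) at 1:100 dilution. Compound 23 nl per well; the matching strain lacking NS1 serves as control.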
Sm TGR block: qHTS Assay for the Inhibitors of Schistosoma Mansoni Peroxiredoxins; Schistosoma mansoni thioredoxin glutathione reductase (TGR), Q962Y6; purified TGR, DTNB reduction, TNB absorbance 405 nm; Potency, µM (series often up to 114 µM), most hits filed as inhibitors; hit rate 3% among 360,000; note: nearly all actives have a fitted effect of over 60% in size
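First, TGR (20 nM dispensed) and NADPH were mixed with compound. Second, a 15 min room-temperature incubation followed. Third, further NADPH and then DTNB were added to start the reaction. Finally, TNB absorbance was monitored kinetically.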
AMA1 RON2 block: qHTS for Inhibitors of AMA1-RON; Towards Development of Antimalarial Drug Lead: Primary Screen; hit rate 0.2% among 360,000; Plasmodium falciparum AMA1 (3D7) - RON2 peptide interaction; Potency, µM (series often up to 58.2 µM), actives largely listed as inhibitors; AlphaScreen AMA1-biotinylated RON2 peptide binding; AID 720542, 2013; note: nearly all actives have a fitted effect of over 45% in size
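AMA1 (3D7) with his tag at 25 nM final met compounds first, then biotinylated RON2 peptide at 25 nM; detection used donor plus acceptor beads, 10 µg/mL apiece, read by AlphaScreen after 30 min at room temperature.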
Pf growth 48h: Primary qHTS for delayed death inhibitors of the malarial parasite plastid, 48 hour incubation; P. falciparum luciferase growth in erythrocytes, 48 h; hit rate 5.9% among 310,000; Potency, µM (series often up to 28.7 µM), hits mostly inhibitors
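Read-out is firefly luciferase luminescence from an integrated reporter in P. falciparum, so falling signal marks reduced parasite growth. Infected erythrocytes were at 2% hematocrit and 0.1% parasitemia (final) in Albumax-supplemented RPMI 1640.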
Each line names hits and unclear results; the compound was inactive in the other large screens. In the library only some 11% were active in any assay of this set; here they are far more common. Unless noted, calls come from the whole dose curve; as a rule, active = well fitted curve in the direction sought with a large enough effect; inconclusive = small, poorly fitted or top-dose-only effect, or another doubt; inactive = no such curve, though single readings can be large; an effect the other way counts as inactive or inconclusive.

Cn1c(=O)c2c(nc(SCC(=O)N3CCc4ccccc4C3)n2C)n(C)c1=O	Pf growth 96h 10µM
C/C(=N\OCC(=O)Nc1ccccc1C(C)(C)C)c1ccc2c(c1)OCCO2	Pf growth 96h inconclusive, Pf growth 48h 9.28µM
COc1ccccc1N1CCN(CC(O)COCCOc2ccc(Br)cc2)CC1 (stereo not given)	Pf growth 96h 13µM
CCCC(=O)Nc1cc(C)c(NC(=O)c2cccs2)cn1	none (no result: NS1 inh)
CC(C)c1ccc(S(=O)(=O)N2CCC(C(=O)NCC3(N(C)C)CCCCC3)CC2)cc1	Pf growth 96h inconclusive, Pf growth 48h inconclusive
Cc1nn(C)c(Cl)c1CN1CCCC(CCC(=O)NCc2ccccc2F)C1 (stereo not given)	none
CC(Oc1ccc2ccc(=O)oc2c1)C(=O)N1CCOCC1 (stereo not given)	none (no result: NS1 inh)
CCc1noc(C)c1C(=O)N1CCCC(C(=O)c2cc(F)ccc2OC)C1 (stereo not given)	Pf growth 96h 11.7µM
OCC(Cc1ccccc1)NCc1ccccc1C(F)(F)F (stereo not given)	none
COc1ccccc1N1CCN(Cc2ccc(Br)cc2)CC1	Sm TGR block 35µM
CCOc1cc2c(cc1OCC)-n1cccc1C(c1cccc(OCC)c1O)NC2 (stereo not given)	Pf growth 48h 15µM
O=C(N/N=C/c1coc2ccccc2c1=O)c1ccccc1	Sm TGR block inconclusive (no result: NS1 inh)
C#CC[N+](C)(C)CC#Cc1ccccc1	Pf growth 48h 1.7µM
CS(=O)(=O)N1CCCC(C(=O)Nc2ccc(F)c(F)c2)C1 (stereo not given)	none (no result: NS1 inh)
Cc1ccc(-c2nn(-c3cc(Cl)ccc3[N+](=O)[O-])c(=O)c3ccccc23)cc1	Pf growth 96h 12µM, AMA1 RON2 block inconclusive, Pf growth 48h inconclusive
CNS(=O)(=O)c1cc(-c2nnc(Nc3ccc(CC(N)=O)cc3)c3ccccc23)ccc1C	Pf growth 48h 7.4µM
CCOc1ccc(S(=O)(=O)N2CCCC(C(=O)NCc3ccncc3)C2)cc1Cl (stereo not given)	Pf growth 96h inconclusive
Cn1nnnc1SCCNCc1ccccc1OCc1ccccc1F	none (no result: Pf growth 96h, NS1 inh, AMA1 RON2 block, Pf growth 48h)
C[C@]12CCC(=O)CC1CCC1C2CC[C@]2(C)C(OC(=O)CCC(=O)O)CCC12 (stereo not given in full)	none
O=c1cccc2n1CC1CC2CN(Cc2cccc(Cl)c2Cl)C1 (stereo not given)	Pf growth 48h 4.65µM (no result: Pf growth 96h)
O=C(c1ccc2c(c1)N(Cc1ccccc1)C(=O)c1ccccc1S2(=O)=O)N1CCc2ccccc21	none (no result: Pf growth 96h, NS1 inh, AMA1 RON2 block, Pf growth 48h)
COc1cc(CN2CCCC(C(=O)c3sccc3C)C2)cc(OC)c1O (stereo not given)	Pf growth 96h inconclusive, Sm TGR block 16µM
CCOc1ccccc1N1CCN(C(=O)c2ccc(-c3ccc(OC(C)=O)cc3)cc2)CC1	none (no result: Pf growth 48h)
CCOc1ccc(C2=Cc3cc(OC)c(OC)cc3C(=C(Cl)Cl)O2)cc1	Pf growth 96h inconclusive, Sm TGR block 35µM (no result: AMA1 RON2 block, Pf growth 48h)
CCN(CC)C(=O)c1ccc(NC(=O)COc2ccc(-c3nn(C)c(=O)c4ccccc34)cc2)cc1	Pf growth 96h inconclusive, Pf growth 48h 13.1µM
CC1(C)CC(=O)C2=C(C1)N(c1cccnc1)C(N)=C(C#N)C2c1cccs1 (stereo not given)	Pf growth 96h inconclusive, Sm TGR block 50µM
Cc1nnc(N/N=C/c2ccc(O)c([N+](=O)[O-])c2)[nH]c1=O	Pf growth 96h inconclusive
COc1cc(CN2CCN(c3cccc(C)c3C)CC2)cc(OC)c1O	Sm TGR block 32µM
Cc1ccc(-c2nnc(Nc3ccc(OCC(N)=O)cc3)c3ccccc23)cc1S(N)(=O)=O	Pf growth 48h 13µM
COC(=O)c1ccc(Nc2nnc(-c3ccc(C)c(S(=O)(=O)NCC4CCCO4)c3)c3ccccc23)cc1 (stereo not given)	Pf growth 96h inconclusive, Pf growth 48h 7.4µM
O=C(O)c1ccccc1N(c1ccccc1)c1ccccc1	none (no result: Pf growth 96h, NS1 inh, Sm TGR block, Pf growth 48h)
COc1ccccc1N1CCN(Cc2cccc(OC)c2O)CC1	Pf growth 96h inconclusive, Pf growth 48h 7.4µM
COc1ccc(OC)c(C2c3[nH]c4ccccc4c3C[C@H]3C(=O)N(C4CC4)CC(=O)N23)c1 (stereo not given in full)	Pf growth 96h inconclusive, Pf growth 48h inconclusive
COc1cc(C(=O)N(Cc2ccc(F)cc2)C2CCS(=O)(=O)C2)cc(OC)c1OC (stereo not given)	Pf growth 96h 8.3µM, Pf growth 48h inconclusive
CCN(CC)CCNC(=O)c1ccc(-c2nc(CS(=O)(=O)c3ccc(C)cc3)c(C)o2)cc1	none (no result: Pf growth 96h, NS1 inh, AMA1 RON2 block, Pf growth 48h)
O=C(/C=C/c1ccco1)NCC(=O)N/N=C/c1ccc(Cl)cc1	Sm TGR block 14.1µM (no result: NS1 inh)
CCOc1ccccc1C1c2[nH]c3ccccc3c2C[C@H]2C(=O)N(C3CCN(Cc4ccccc4)CC3)CC(=O)N12 (stereo not given in full)	Pf growth 96h 0.738µM, Pf growth 48h 0.928µM
O=C(Nc1ccc(Br)cc1F)c1cc(S(=O)(=O)NC2CCCC2)ccc1F	none (no result: Pf growth 96h, NS1 inh, AMA1 RON2 block, Pf growth 48h)
CN(CCO)C(=O)c1ccc(-c2nn(C)c(=O)c3ccccc23)cc1	none
O=c1ccc2ccc(Oc3ccc([N+](=O)[O-])cc3[N+](=O)[O-])cc2o1	Sm TGR block 39.8µM (no result: AMA1 RON2 block)
COc1ccc(Cl)cc1C(=O)C1CCCN(Cc2cnc(N3CCOCC3)s2)C1 (stereo not given)	Pf growth 96h 10.4µM, Pf growth 48h inconclusive
CCCCC(=O)NC(c1cccs1)c1cc(Cl)c2cccnc2c1O (stereo not given)	Pf growth 48h 0.74µM
Cc1csc(=O)n1CCC(=O)OC(C)C(=O)NCc1ccccc1 (stereo not given)	none (no result: Pf growth 96h, NS1 inh, Sm TGR block, Pf growth 48h)
C[C@@H]1CC[C@H]2[C@@H](C)C(=O)O[C@@H]3OC4(C)CC[C@@H]1C32OO4 (stereo not given in full)	Pf growth 96h 0.0027µM, Pf growth 48h 0.0034µM (no result: NS1 inh, Sm TGR block, AMA1 RON2 block)
CCCOc1ccc(/C(O)=C2/C(=O)C(=O)N(CCCN3CCOCC3)C2c2ccncc2)cc1 (stereo not given)	Pf growth 96h inconclusive, NS1 inh 10µM, Sm TGR block 11µM, Pf growth 48h inconclusive (no result: AMA1 RON2 block)
N#CCCN(NC(=O)OCc1ccccc1)C(=O)OCc1ccccc1	none (no result: Pf growth 96h, NS1 inh, Sm TGR block, Pf growth 48h)
O=C(NCCCc1nc2ccccc2n1Cc1ccc(F)cc1)C1CCCCC1	none (no result: Pf growth 96h, NS1 inh, AMA1 RON2 block, Pf growth 48h)
CCCCN1CC(COCc2ccccc2)Oc2cccc(Oc3ccc(F)cc3)c2S1(=O)=O (stereo not given)	none (no result: Pf growth 96h, NS1 inh, Sm TGR block, Pf growth 48h)
Cc1ccsc1C(=O)C1CCCN(Cc2cccn2-c2ccc(Cl)cn2)C1 (stereo not given)	Pf growth 96h inconclusive, Pf growth 48h 3.7µM
CSc1ncccc1C(=O)N1CCN(S(=O)(=O)c2ccccc2)CC1	NS1 inh inconclusive
Cc1ccc(-c2ccc(=O)n(CC(=O)NCc3ccc(F)cc3)n2)cc1	none (no result: NS1 inh)
CCCCOc1ccc(-c2cc(C(F)(F)F)c(C#N)c(SCC(=O)O)n2)cc1	none (no result: NS1 inh)
COc1cc(C2NC(=O)CCC2[N+](=O)[O-])c(OC)cc1Br (stereo not given)	Pf growth 96h 6.57µM
CCOc1cccc(CN2CCN(c3cccc(C(F)(F)F)c3)CC2)c1O	Pf growth 48h 2.33µM (no result: Pf growth 96h)
